# Reference: the supplement of paper PMC11732987, “Enantioselective OTUD7B fragment discovery through chemoproteomics screening and high-throughput optimisation” (Communications Chemistry, 2025)
# Unmarked numbers belong to inactive results.
# What was measured:
# Assay in all cases: log2 ratio of Biotin-Ahx-Ub-VS probe labelling (fragment/DMSO); higher = less target engagement (more negative = stronger competition), active = hit call of the paper (q ≤ 0.05, log2 ratio ≤ -1)
# Details in all cases: compound concentration: 200 uM; treatment time: 3 h
# [1] = target: UniProt O00507
# Method in brief: (§1)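 Using Biotin-Ahx-Ub-VS at 0.5 µM final for 1 h, DUBs were labelled in HEK293T lysate (495 µg per sample) that had first been treated in triplicate with fragment at 200 µM or vehicle for 3 h. NeutrAvidin enrichment, LysC and trypsin digestion and diaPASEF LC-MS/MS followed. Spectronaut label-free quantities were global-median-normalised. Values are average log2 fragment/vehicle ratios by unpaired t-test, using proteins with ≥2 unique peptides.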
# [2] = target: UniProt P51784
# Method in brief: as §1
# [3] = target: T1, UniProt Q5T2D3
# T1 sequence (whole entry): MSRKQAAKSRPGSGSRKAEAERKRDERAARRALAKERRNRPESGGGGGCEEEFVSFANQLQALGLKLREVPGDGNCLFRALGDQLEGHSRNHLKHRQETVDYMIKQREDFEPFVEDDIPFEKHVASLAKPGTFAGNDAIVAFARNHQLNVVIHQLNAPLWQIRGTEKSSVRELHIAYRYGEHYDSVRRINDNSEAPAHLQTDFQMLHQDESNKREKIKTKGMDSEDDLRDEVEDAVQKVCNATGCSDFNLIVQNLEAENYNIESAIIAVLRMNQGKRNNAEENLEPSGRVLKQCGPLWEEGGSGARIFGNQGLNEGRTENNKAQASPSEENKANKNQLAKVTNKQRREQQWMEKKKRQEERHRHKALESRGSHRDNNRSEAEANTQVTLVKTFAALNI
# Method in brief: as §1
# [4] = target: T2, UniProt Q8TE49
# T2 sequence (whole entry): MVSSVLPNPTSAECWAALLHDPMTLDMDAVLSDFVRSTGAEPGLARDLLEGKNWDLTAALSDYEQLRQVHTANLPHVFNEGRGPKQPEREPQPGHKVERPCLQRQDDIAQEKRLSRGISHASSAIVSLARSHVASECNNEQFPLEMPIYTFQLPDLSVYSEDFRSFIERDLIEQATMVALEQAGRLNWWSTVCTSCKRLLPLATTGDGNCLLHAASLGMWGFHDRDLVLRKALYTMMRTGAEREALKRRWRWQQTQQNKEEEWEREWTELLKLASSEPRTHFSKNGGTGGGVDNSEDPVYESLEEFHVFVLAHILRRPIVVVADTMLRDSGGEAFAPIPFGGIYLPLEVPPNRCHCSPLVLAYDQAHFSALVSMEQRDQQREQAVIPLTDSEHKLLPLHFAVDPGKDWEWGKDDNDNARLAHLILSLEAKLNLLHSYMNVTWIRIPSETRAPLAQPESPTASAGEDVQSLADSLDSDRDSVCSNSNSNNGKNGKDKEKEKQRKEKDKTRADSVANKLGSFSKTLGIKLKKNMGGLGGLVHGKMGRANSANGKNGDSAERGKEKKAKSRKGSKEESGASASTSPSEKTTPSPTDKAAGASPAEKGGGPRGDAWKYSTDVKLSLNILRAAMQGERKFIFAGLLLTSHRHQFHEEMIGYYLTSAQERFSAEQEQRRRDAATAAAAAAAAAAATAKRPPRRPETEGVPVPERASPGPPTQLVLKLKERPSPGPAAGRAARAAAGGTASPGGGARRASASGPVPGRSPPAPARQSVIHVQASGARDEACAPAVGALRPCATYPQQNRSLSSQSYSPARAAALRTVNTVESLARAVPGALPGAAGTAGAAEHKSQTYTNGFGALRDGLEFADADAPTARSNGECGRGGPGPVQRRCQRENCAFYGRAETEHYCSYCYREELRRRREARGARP
# Method in brief: as §1
# [5] = target: T3, UniProt Q9P2H5
# T3 sequence (whole entry): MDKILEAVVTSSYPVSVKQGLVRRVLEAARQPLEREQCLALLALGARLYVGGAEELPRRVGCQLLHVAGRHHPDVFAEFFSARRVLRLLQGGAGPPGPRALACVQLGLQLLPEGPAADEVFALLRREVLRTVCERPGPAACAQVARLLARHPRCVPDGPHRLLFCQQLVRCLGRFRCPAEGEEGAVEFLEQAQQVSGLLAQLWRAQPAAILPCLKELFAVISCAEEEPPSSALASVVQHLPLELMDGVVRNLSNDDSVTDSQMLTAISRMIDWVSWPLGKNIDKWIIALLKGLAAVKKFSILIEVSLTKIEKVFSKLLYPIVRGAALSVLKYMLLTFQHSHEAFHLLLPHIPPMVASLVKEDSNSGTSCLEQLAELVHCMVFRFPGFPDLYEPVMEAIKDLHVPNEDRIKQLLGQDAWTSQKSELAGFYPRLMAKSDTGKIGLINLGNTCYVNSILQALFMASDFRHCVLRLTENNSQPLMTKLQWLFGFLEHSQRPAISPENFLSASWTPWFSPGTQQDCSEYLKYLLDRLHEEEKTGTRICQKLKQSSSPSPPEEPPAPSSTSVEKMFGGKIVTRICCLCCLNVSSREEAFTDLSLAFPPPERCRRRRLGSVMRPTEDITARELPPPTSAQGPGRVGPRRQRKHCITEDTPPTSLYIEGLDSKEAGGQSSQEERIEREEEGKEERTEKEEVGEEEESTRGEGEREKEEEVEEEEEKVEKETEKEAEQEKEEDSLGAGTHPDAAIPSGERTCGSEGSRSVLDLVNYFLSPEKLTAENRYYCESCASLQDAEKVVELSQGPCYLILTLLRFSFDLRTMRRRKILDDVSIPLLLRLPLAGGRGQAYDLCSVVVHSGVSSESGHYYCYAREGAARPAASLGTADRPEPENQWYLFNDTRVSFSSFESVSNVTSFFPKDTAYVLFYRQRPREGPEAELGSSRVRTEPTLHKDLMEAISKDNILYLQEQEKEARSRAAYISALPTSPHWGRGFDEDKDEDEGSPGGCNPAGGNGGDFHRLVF
# Method in brief: as §1
# [6] = target: T4, UniProt Q9UGI0
# T4 sequence (whole entry): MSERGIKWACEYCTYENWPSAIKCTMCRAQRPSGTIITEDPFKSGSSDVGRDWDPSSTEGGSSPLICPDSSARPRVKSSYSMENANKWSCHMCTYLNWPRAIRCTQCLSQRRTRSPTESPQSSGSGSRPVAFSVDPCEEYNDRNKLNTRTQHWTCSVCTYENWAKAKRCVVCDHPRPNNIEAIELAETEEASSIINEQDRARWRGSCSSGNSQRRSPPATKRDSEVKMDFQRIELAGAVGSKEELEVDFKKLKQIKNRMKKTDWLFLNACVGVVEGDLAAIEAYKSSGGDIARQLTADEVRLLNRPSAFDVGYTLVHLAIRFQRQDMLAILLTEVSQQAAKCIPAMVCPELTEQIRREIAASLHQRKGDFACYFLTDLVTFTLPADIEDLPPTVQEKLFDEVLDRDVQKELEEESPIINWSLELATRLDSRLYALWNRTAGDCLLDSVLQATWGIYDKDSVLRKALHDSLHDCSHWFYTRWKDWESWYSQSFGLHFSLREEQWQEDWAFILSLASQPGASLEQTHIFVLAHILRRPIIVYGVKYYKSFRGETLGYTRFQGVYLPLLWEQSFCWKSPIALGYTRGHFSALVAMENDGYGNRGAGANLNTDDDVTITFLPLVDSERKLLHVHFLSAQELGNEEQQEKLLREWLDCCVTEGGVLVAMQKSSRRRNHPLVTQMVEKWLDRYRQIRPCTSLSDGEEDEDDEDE
# Method in brief: as §1
# [7] = target: T5, YOD1 (UniProt Q5VVQ6)
# T5 sequence (whole entry): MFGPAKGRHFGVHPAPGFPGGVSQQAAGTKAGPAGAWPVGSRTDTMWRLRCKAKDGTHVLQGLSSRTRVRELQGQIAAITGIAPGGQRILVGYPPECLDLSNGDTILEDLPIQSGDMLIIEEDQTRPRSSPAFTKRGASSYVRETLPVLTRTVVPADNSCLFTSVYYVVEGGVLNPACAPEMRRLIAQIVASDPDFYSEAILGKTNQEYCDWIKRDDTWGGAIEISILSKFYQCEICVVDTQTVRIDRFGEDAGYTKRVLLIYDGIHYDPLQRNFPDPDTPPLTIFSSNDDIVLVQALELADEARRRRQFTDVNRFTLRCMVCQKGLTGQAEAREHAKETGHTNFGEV
# Method in brief: as §1
# UniProt P51784, sequence (P51784 whole entry): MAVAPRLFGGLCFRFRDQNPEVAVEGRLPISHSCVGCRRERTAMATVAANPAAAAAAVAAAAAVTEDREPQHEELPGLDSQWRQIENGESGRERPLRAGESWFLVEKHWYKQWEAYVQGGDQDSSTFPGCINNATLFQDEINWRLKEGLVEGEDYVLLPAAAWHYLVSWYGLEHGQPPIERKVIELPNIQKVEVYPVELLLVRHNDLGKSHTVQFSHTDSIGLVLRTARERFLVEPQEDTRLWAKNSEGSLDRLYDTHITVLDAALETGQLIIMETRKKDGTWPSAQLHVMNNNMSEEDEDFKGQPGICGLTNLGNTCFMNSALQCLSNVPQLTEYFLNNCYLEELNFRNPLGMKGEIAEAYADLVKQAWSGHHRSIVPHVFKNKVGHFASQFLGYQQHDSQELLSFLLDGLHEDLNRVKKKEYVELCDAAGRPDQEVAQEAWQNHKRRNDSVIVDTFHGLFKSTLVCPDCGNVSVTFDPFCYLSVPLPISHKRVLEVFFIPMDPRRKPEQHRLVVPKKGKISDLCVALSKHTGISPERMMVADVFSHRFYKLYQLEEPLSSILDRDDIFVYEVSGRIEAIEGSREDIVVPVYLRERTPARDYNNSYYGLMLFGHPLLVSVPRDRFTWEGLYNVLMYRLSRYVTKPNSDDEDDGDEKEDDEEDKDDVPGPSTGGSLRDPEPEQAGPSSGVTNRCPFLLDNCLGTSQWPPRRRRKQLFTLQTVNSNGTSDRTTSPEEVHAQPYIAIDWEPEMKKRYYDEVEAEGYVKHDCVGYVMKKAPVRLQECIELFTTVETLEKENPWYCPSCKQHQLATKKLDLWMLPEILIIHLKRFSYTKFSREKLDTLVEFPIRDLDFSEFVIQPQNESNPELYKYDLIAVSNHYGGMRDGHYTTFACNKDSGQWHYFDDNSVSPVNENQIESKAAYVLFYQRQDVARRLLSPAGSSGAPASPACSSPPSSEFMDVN
# UniProt O00507, sequence (O00507 whole entry, the tested form may be a part): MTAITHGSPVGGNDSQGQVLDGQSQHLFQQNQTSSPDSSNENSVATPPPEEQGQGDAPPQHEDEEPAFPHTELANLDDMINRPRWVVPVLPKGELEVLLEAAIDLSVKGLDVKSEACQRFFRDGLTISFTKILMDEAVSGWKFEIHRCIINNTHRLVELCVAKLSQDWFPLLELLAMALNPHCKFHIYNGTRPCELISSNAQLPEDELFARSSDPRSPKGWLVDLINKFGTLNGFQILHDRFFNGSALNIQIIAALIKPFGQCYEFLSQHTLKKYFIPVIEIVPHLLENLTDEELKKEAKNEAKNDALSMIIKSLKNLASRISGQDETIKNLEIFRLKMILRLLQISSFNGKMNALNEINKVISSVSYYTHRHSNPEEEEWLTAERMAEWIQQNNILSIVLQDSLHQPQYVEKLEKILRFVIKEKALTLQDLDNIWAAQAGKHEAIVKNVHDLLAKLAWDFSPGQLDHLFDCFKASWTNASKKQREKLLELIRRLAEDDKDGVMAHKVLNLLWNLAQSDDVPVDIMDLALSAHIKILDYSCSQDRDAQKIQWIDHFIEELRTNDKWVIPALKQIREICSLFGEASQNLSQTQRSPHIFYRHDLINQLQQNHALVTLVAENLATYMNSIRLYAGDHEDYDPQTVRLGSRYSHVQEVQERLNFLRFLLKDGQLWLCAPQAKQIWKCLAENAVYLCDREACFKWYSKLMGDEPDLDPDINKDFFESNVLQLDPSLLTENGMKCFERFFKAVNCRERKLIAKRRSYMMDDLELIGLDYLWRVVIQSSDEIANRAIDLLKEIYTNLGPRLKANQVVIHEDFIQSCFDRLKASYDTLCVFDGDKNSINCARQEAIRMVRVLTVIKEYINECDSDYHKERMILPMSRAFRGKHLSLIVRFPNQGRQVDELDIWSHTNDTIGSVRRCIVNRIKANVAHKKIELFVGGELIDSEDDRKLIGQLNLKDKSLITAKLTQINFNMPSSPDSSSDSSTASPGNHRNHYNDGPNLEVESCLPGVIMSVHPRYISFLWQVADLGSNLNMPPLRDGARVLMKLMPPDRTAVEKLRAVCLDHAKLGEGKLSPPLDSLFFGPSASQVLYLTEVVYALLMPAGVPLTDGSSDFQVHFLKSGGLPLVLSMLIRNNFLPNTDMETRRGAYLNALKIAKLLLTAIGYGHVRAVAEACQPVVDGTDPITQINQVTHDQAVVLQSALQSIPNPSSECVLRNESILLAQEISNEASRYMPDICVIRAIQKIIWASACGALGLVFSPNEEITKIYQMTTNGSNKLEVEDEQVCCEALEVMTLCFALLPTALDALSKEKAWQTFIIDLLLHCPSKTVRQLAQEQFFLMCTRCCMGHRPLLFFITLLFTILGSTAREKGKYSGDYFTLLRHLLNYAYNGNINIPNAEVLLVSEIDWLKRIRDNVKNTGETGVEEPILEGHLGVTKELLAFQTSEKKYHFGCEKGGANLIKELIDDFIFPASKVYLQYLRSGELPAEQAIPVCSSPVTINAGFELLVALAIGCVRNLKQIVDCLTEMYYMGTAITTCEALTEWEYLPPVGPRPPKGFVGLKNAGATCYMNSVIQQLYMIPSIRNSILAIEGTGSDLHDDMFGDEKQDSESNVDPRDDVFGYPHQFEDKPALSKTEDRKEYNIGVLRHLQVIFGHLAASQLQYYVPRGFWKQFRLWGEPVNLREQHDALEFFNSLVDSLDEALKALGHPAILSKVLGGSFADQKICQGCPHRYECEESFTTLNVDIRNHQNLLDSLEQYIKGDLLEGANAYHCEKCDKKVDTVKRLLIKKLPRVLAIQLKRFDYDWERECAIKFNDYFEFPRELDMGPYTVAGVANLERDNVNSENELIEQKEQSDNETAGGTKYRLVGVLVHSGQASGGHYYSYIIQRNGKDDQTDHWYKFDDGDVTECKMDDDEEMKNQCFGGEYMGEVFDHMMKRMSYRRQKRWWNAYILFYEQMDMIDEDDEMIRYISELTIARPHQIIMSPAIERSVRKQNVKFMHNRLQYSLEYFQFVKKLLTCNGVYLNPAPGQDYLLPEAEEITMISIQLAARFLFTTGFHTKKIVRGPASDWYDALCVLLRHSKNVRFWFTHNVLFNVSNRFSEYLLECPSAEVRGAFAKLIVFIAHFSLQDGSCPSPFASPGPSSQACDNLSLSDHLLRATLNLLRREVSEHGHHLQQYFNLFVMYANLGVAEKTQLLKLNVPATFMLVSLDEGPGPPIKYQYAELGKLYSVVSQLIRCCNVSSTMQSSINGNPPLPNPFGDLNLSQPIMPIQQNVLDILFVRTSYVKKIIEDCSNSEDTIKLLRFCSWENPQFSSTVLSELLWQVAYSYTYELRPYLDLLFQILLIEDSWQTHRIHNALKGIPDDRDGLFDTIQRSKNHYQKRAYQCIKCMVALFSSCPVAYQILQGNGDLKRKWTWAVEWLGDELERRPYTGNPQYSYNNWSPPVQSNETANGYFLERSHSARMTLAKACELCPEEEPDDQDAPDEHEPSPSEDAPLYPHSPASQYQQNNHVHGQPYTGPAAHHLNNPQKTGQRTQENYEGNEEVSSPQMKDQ
SMILES,log2 ratio of Biotin-Ahx-Ub-VS probe labelling [1],log2 ratio of Biotin-Ahx-Ub-VS probe labelling [2],log2 ratio of Biotin-Ahx-Ub-VS probe labelling [3],log2 ratio of Biotin-Ahx-Ub-VS probe labelling [4],log2 ratio of Biotin-Ahx-Ub-VS probe labelling [5],log2 ratio of Biotin-Ahx-Ub-VS probe labelling [6],log2 ratio of Biotin-Ahx-Ub-VS probe labelling [7]
O=C(CCl)NCc1cccc(N2CCCC2=O)c1,-0.0239,0.0359,0.0544,-0.351,0.0802,-0.491,0.144
O=C(CCl)N1CCc2sccc2C1,-0.0149,-0.207,-0.075,-1.18 (active),-0.371,-1.9 (active),-0.00804
CS(=O)(=O)c1ccc(CNC(=O)CCl)cc1,-0.143,-0.0799,-0.383,-0.563,0.0147,-0.189,-0.172
O=C(CCl)Nc1ccc(F)cc1F,-0.387,0.0319,-0.334,-0.55,-0.199,-0.962,-0.107
Cc1ccccc1CN(C)C(=O)CCl,-1.06 (active),-0.62,-0.704,-1.06 (active),-0.712,-1.3 (active),-0.638
O=C(CCl)N1CCOCCC1c1ccccc1 (configuration not stated),-0.114,0.0584,-0.173,-0.54,-0.305,-0.25,0.199
